An excerpt weighted towards active compounds, which were near 2.3% of everything screened.
M1 PAM – positive allosteric modulators of human M1 muscarinic receptor; AID 588819; P11229; CHO-K1 hM1, Fluo-8 calcium fluorescence, ACh EC20; 0% = ACh EC20, 100% = maximal ACh; activation, % at 3 µM; 360,000 compounds, 0.088% hits; in the data active = activation above about 19%, passing the limit was not always enough
Target sequence (P11229 whole entry, looked up): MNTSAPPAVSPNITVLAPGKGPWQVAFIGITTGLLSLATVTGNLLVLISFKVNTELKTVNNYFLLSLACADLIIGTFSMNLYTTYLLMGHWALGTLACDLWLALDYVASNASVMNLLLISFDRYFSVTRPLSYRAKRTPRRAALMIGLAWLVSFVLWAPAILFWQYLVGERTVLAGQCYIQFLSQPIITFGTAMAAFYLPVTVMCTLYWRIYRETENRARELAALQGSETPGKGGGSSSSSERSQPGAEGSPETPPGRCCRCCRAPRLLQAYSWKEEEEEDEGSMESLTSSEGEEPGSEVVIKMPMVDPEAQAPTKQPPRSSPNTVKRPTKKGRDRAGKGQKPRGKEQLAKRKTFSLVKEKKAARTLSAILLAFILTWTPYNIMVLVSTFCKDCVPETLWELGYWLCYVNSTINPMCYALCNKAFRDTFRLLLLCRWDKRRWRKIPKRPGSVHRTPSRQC
CHO-K1 Ca antag – counter-screen for M1 antagonists: effect in parental CHO-K1 cells | ATP-induced calcium, Fluo-8 fluorescence | inhibition, % at 3 µM | 360,000 compounds, 0.6% hits;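 active = inhibition above a per-plate cutoff, the plate's mean sample inhibition plus 3 SD, cut at about 24% in these data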;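 also: 0% = DMSO plus EC80 ATP and 100% = DMSO alone without ATP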
M1 ag parental – M1 agonist counterscreen hit in parental CHO-K1 cells. Fluo-8 calcium fluorescence; scaled to maximal ATP response, vehicle zero. activation, % at 3 µM. 360,000 compounds, 0.48% hits. AID 602248; in the data active = activation above about 15%;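 also: untransfected CHO-K1 host cells lacking M1 receptor as counterscreen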
CHRM1 antagonist – human CHRM1 antagonism | CHO-K1 hM1, Fluo-8 calcium fluorescence, ACh EC80 antagonist | 360,000 compounds, 1.3% hits | inhibition, % at 3 µM;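 active = percent inhibition above its own plate's cutoff, namely the mean of that plate's compound wells plus 3 SD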;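 also: peak over basal fluorescence ratio during 140 s after agonist addition; 0% = ACh EC80 plus DMSO and 100% = DMSO alone without agonist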
CHRM1 agonist – activates human CHRM1 receptor. P11229. CHO-K1 hM1, Fluo-8 calcium fluorescence, agonist mode; 0% DMSO, 100% acetylcholine EC100. 360,000 compounds, 0.33% hits. activation, % at 3 µM;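 active = activation above the run's mean compound activation plus 3 SD, cut at about 16% in these data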;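 also: peak over basal fluorescence ratio within a 140 s kinetic read after compound addition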
M1 PAM parental – M1 PAM counterscreen hit in parental CHO-K1 cells | 360,000 compounds, 0.02% hits | activation, % at 3 µM | ATP EC20, Fluo-8 calcium fluorescence; 0% at ATP EC20, 100% at ATP max;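 active = activation above the run cutoff, the mean activation of all test compounds plus 3 SD, cut at about 40% in these data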;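 also: peak over basal fluorescence ratio in a 140 s read after ATP addition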
Numbers without * were called inactive; . = no result given.

SMILES	M1 PAM	CHO-K1 Ca antag	M1 ag parental	CHRM1 antagonist	CHRM1 agonist	M1 PAM parental
Cc1cc2nc(-c3ccc(F)cc3)c(Cc3cccc(Cl)c3)n2c(C)c1Br	.	-8	0	.	.	13
CCOC(=O)N1CCC(NCCNC(=O)c2ccc(F)c(F)c2)CC1	-31	3	1	74*	64*	-18
CC1CCCN(CCCNC(=O)c2ccc3c(c2)N(Cc2cccc(Cl)c2)C(=O)c2ccccc2S3=O)C1 (stereo unspecified)	-27	17	0	40*	-6	-3
CCOC(=O)N1CCC(N2CCN(C3CCCC3)C(CCO)C2)CC1 (stereo unspecified)	-35	-6	1	47*	-13	26
Cc1ccc(NC(=S)Nc2ccc(Cl)c(Cl)c2)c(OC(F)F)c1	-14	26*	10	26	-4	-6
CCCCN1CC(COCc2ccccc2)Oc2cccc(OCCN3C(=O)[C@@H]4[C@H](C3=O)C3C=C[C@H]4C3)c2S1(=O)=O (stereo partly specified)	-12	12	8	31	0	1
CC(OC(=O)C1=COCCO1)C(=O)NC1CCCCC1 (stereo unspecified)	19	-3	1	-25	-2	-3
CCC(=O)N1CCCC(C(=O)Nc2ccc3cn[nH]c3c2)CC1 (stereo unspecified)	9	-4	1	-20	-2	16
COc1ccccc1CNC(=O)COC(=O)c1n[nH]c2ccccc12	-5	21	0	13	0	-7
CC(C)CN(C(=O)C1=COCCO1)c1c(N)n(Cc2ccccc2)c(=O)[nH]c1=O	7	7	2	-13	-1	-4
COC(=O)C(CCSC)NC(=O)c1cc2c(n(-c3ccccc3)c1=O)CC(C)(C)CC2=O (stereo unspecified)	3	27*	0	6	-3	-14
O=C(Cc1ccc(Cl)cc1)Nc1ccncc1	5	10	9	-7	-1	-6
COc1ccc(NC(=O)[C@@H]2O[C@H](CO)[C@H](O)[C@H](O)[C@H]2O)cc1F	2	-1	1	4	-2	0
c1ccc(CN2CCCC3(CCCN(Cc4nc(CC5CC5)no4)C3)C2)cc1 (stereo unspecified)	-13	-3	0	19	-8	19
COC(=O)Cn1nc(-c2ccc(C)c(S(=O)(=O)N(C)C)c2)c2ccccc2c1=O	7	1	0	-10	-2	8
CN1CCN(c2ncnc3c2ncn3[C@H]2CN(C)C[C@@H](CO)O2)CC1	8	-6	1	-11	-4	6
CCn1c(CNc2ccccc2Cl)nnc1SCCN1CCCCC1	-21	-9	0	51*	-4	13
CC(C)c1cc(N2CCC(=O)NC2=O)cc(C(=O)O)c1O	4	14	18*	-2	-6	4
CCCCCC(O)(CCN1CCCCC1)c1ccc(OCC)cc1 (stereo unspecified)	-32	2	1	99*	-14	-4
O=C(CC1CCCC1)N1CCN(S(=O)(=O)c2c(F)cccc2F)CC1	-1	-9	0	-1	-7	12
CC(=O)Nc1ccc(OCC(=O)Nc2ccc(Cl)c(S(=O)(=O)N3CCOCC3)c2)cc1	-26	12	11	37*	4	-8
C[C@H](CO)N1C[C@H](C)[C@@H](CN(C)Cc2ccncc2)OCc2cnnn2CCCC1=O	6	-17	1	-13	-9	21
CC(=O)N1CCc2cc(S(=O)(=O)NCCC(=O)NCCc3ccc(Cl)cc3)ccc21	-5	-2	16*	7	0	1
CCCNC(=O)C1(C)CCCN(C(=O)CN2C(=O)c3ccccc3C2=O)C1 (stereo unspecified)	2	-1	0	-5	0	6
COC(=O)c1ccc(CN2CCCC(CO)(Cc3ccc(F)cc3F)C2)cc1 (stereo unspecified)	-18	5	0	48*	11	-17
C[C@@H]1CN([C@@H](C)CO)C(=O)CCCn2nncc2CO[C@@H]1CN(C)C(=O)Nc1cccc(C(F)(F)F)c1	10	26*	0	-16	-1	-5
CC1CCCCC12NC(=O)N(CC(=O)NCc1cccs1)C2=O (stereo unspecified)	1	25*	2	-5	-5	-5
CCOc1ccccc1-n1c(SC(C)C(=O)NCC2CCCO2)nc2ccccc2c1=O (stereo unspecified)	2	-1	0	-5	30*	-15

High-throughput results from PubChem.
